Source: PubChem BioAssay AID624305 (National Center for Advancing Translational Sciences (NCATS), 2012)
Records with an inconclusive call do not appear. Unmarked numbers belong to inactive results. Calls of active or inactive are those of the source. The call rests on the fitted dose curve; in most records, active means well fitted activation curve with a large enough effect; inconclusive means small, poorly fitted or top-dose-only effect; inactive means no such curve, though single readings can be large or run the other way.
Potency means the concentration at half of the fitted maximal effect.

Assay: qHTS assay for re-activators of p53 using a Luc reporter: Hit Validation; further: nearly all actives have a fitted effect of over 75% in size; on activation: 0% is about no effect
Settings: p53-responsive luciferase reporter cells, luminescence, H1299 line expressing heat-sensitive Ala138Val p53; series mostly up to 46.1 µM
Source text: The p53 tumor suppressor plays a key role in suppression of tumorigenesis and in human carcinogenesis. It is frequently found inactivated in human cancers, mainly by point mutation. These point mutations are found in a wide variety of human cancers and a majority of them affect the DNA binding domain of the protein. The point mutations either alter native p53 conformation or abolish DNA contact. Additionally, cancer cells with p53 mutations are more resistant to chemo-radiation therapies.
In order to find activators to reactivate this important protein, a cell-based screen for p53-dependent luciferase-reporter expression was developed. A p53-null H1299 lung cancer cell line was stably co-transfected with a temperature sensitive p53 mutant, p53-A138V, and a p53-responsive BP100-luciferase reporter. This cell model has previously been characterized in a gene chip profiling experiment for p53 activation. By lowering the culture temperature from 37 deg C (mutant p53 conformation) to 32 deg C (w.t. p53 conformation), a 30-60 fold increase in activation of luciferase activity is observed. At assay temperate, 37 deg C, basal reporter expression is very low and after the addition of detection reagent, a luminescent read-out is carried out. This is the hit validation assay, confirming the hits identified from the primary screen.
NIH Chemical Genomics Center [NCGC]
NIH Molecular Libraries Probe Production Centers Network [MLPCN]
Assay Provider (PI): Yi Sung, University of Michigan at Ann Arbor
5ul of 1000 cells per well are dispensed in all wells except column 4, into white solid-bottom TC-treated Kalypsys plates. The cells are kept in Opti-MEM and supplemented with 10% FBS and dispensed using a Multidrop (Thermo). Then using the Kalypsys pin-tool, 23nl of compounds are pinned. The compounds are starting concentration at 10mM, with 1:5 dilution, 4 points, and the control compound nocodazole is pinned in column 1 at 25mM, 1:3 dilution, in duplicate, 25mM nocodazole is pinned in column 2. Please note, all concentrations are working concentrations. 5ul of 1pM purified luciferase enzyme is dispensed using the Kalypsys dispenser in column 4. Plates are incubated for 24 hrs at 37 deg C, 5% CO2, and 95% humidity. Then 4ul of the detection reagent Amplite (ABD Bioquest) is added using the Kalypsys dispenser. Plates are incubated for 10 min at ambient room temperature and are then read on the ViewLux (Perkin Elmer) using a clear filter for a luminescent read-out.
For `c1ccc2oc(C3=NNC(=NC4CC4)SC3)cc2c1`, the Potency was 0.366 µM (active). In the case of `COc1cccc(/C=N/Nc2ccc([N+](=O)[O-])cn2)c1O`, the Potency is reported as 9.2 µM (active). With `CCC(=O)Nc1ccc2oc(-c3cccc(C)c3)nc2c1` the Potency was 0.0731 µM (active). In the case of `O=C(N/N=C/c1sc(=O)[nH]c1-[n+]1ccc2ccccc2c1)c1ccccc1[O-]`, the Potency is reported as “inactive”. With `CC(C)(C)c1cc(-n2ccnc2)n2ncc(-c3ccc(Cl)cc3)c2n1` the Potency was “inactive”. With `COc1ccc2c(c1)Cc1sc(NC(C)=O)nc1-2` the Potency was 11.6 µM (active). In the case of `Cc1cccc(-n2c(C)cc(/C=N\NC(=O)c3cccs3)c2C)c1`, the Potency is reported as 1.16 µM (active). In the case of `Cc1ccc(C(=O)Nc2ccn(C)n2)cc1`, the Potency is reported as 8.2 µM (active). With `Cc1cs/c(=N/C(=S)Nc2ccccc2)n1C` the Potency was 1.84 µM (active). In the case of `O=C(Nc1cccnc1)c1ccc([N+](=O)[O-])s1`, the Potency is reported as “inactive”. With `COC(=O)c1nn(-c2ccc(-c3ccccc3)cc2)cc1O` the Potency was 0.092 µM (active). For `CCOC(=O)CC(=O)Nc1ccc(C(=O)OCC)cc1`, the Potency was “inactive”. With `Cc1ccc(NC(=S)NCC2CCCO2)c(OC(F)F)c1` (stereo not given) the Potency was “inactive”. For `CC(C)c1ccc(NC(=O)c2snc3ccc(Cl)cc23)cc1`, the Potency was 5.8 µM (active). In the case of `CCC(=O)c1ccc(OC(=O)Cc2ccc(OC)cc2)cc1`, the Potency is reported as “inactive”. With `C=CCNc1nc(-c2cc3ccccc3o2)cs1` the Potency was 0.651 µM (active). With `O=C(c1ccccc1)n1c(=S)nc2ccccn21` the Potency was 0.164 µM (active). For `Cc1cc(C(=O)NC2CCCCC2)c(C)n1-c1ccc(F)cc1`, the Potency was 8.2 µM (active). With `Oc1cccc2c(NC(=S)Nc3ccc(OC(F)F)cc3)cccc12` the Potency was “inactive”. In the case of `COc1cccc(Oc2ccc(N)cn2)c1`, the Potency is reported as “inactive”. With `C=C[C@@H]1c2cc(C)ccc2N(S(=O)(=O)c2ccc(C)cc2)[C@H](c2ccccc2C(F)(F)F)C1(C#N)C#N` the Potency was “inactive”. In the case of `Cc1csc(NC(=O)CSc2nnc(-c3cccs3)n2C)n1`, the Potency is reported as “inactive”. In the case of `O=C(Nc1nc2ccccc2s1)c1ccc2c(c1)OCO2`, the Potency is reported as 0.206 µM (active). With `CCc1ccc2oc(-c3ccc(N)cc3)nc2c1` the Potency was 0.092 µM (active). With `Cc1cccc(NC(=O)c2ccccn2)c1C` the Potency was 14.6 µM (active). With `c1nc(C2CCCCC2)cc2cc3c(cc12)OCO3` the Potency was 6.51 µM (active). In the case of `Cc1cccc2nc(CSC(=N)N)c(Br)n12`, the activation is reported as 3.7% [at 9.22 µM]. In the case of `Cc1csc(NC(=O)/C=C/c2ccco2)n1`, the Potency is reported as 10.3 µM (active). With `Clc1ccc(-c2cn3cc(Br)ccc3n2)cc1Cl` the Potency was 0.206 µM (active). For `OCc1cc(Br)ccc1OCc1nc2ccccc2s1`, the Potency was 2.91 µM (active). For `CCSc1nnc(SCC(=O)NC2CCCCC2)s1`, the Potency was “inactive”. With `Cc1cccc(NC(=O)c2oc3c(c2C)C(=O)CC(C)(C)C3)n1` the Potency was “inactive”. For `CCOc1ccc(NC(=O)C(c2ccccn2)N(C(=O)CCl)c2ccc(OC)cc2)cc1` (stereo not given), the Potency was “inactive”. In the case of `COc1ccc2oc(C(=O)OCC(=O)NCCN3C(=O)CSC3=O)c(C)c2c1`, the Potency is reported as “inactive”. With `O=C(c1ccco1)n1c(=S)nc2ccccn21` the Potency was 7.31 µM (active). For `CNc1ccc(/C=C/C(=O)c2ccc(C)cc2)cc1[N+](=O)[O-]`, the Potency was “inactive”. In the case of `COC(=O)c1ccc(CSc2nnc(-c3c[nH]c4ccccc34)n2-c2ccccc2)cc1`, the Potency is reported as “inactive”. For `Cc1ccc(-c2nnc(Oc3cccc(C)c3)c3ccccc23)cc1`, the Potency was 7.31 µM (active). With `COCCCN=C(c1ccco1)n1c(=S)nc(-c2ccco2)n(CCCOC)c1=S` the Potency was “inactive”. With `COc1ccc(N=C(N)SCc2ccccn2)cc1` the Potency was “inactive”.
